Source: PubChem BioAssay (EPA / NIEHS)
Inconclusive results are not listed. Active and inactive are the calls of the source. The calls were made as follows: active = hit-call score of the fitted dose curve at least 0.9, where 1 is the maximum; inconclusive = response in the unintended direction; inactive = score below 0.9.

read-out: HMG-CoA synthase (HMGCS2), HMGCS2 (gene 3158); test: CLD_HMGCS2_24hr: CellzDirect (CLD) Gene Expression Assay for HMG-CoA synthase (HMGCS2) at 24 hours (AID 2283691)
Method: CLD_24hr is a cell-based, multiplexed-readout assay that uses hepatocyte, a human liver primary cell, with measurements taken at 24 hours after chemical dosing in a 96-well plate.CLD_HMGCS2_24hr is one of 16 assay component(s) measured or calculated from the CLD_24hr assay. It is designed to make measurements of mRNA induction, a form of inducible reporter, as detected with chemiluminescence signals by Quantitative Nuclease Protection Assay (qNPA) technology.Data from the assay component CLD_HMGCS2_24hr was analyzed at the endpoint, CLD_HMGCS2_24hr, in the positive analysis fitting direction relative to DMSO as the negative control and baseline of activity. Using a type of inducible reporter, gain-of-signal activity can be used to understand changes in the reporter gene as they relate to the gene HMGCS2. Furthermore, this assay endpoint can be referred to as a primary readout. To generalize the intended target to other relatable targets, this assay endpoint is annotated to the lyase intended target family, where subfamily is HMG-CoA synthase.
Human hepatocyte cultures were treated daily for two consecutive days with fresh dosing solutions containing appropriate concentrations of the 320 ToxCast chemicals (chemical identities were blinded to CellzDirect and other ToxCast collaborators), vehicle control (0.2% DMSO), and positive control inducers as summarized in Table 1. Due to the large number of treatment groups and chemicals examined, the ToxCast chemicals were divided into two groups (spanning two independent cultures of hepatocytes from separate donor preparations (Hu778: ToxCast plates 1 and 2; Hu776: ToxCast plates 3 and 4). Each preparation of human hepatocyte cultures was treated with respective vehicle control, medium only control, set of six positive controls/reference chemicals for the five hepatic receptor pathways, and a subset of eight of the ToxCast chemicals (indoxacarb, pyrithiobac-sodium, norflurazon, cyhalofop-butyl, methomyl, thiram, acetochlor, and propiconazole). These replicate data, coupled with internal replicates designed within the blinded ToxCast chemical library, provided additional data to evaluate interindividual differences between hepatocyte preparations and their potential impact on chemical profiles.Cell morphology and integrity were evaluated using phase-contrast microscopy as an indicator of hepatocyte cell health (Tyson & Green, 1987). Cultures for each treatment group (i.e., media, vehicle [0.2% DMSO], positive control inducers [multiple concentrations], and the ToxCast chemicals [multiple concentrations]) were observed and cell morphology was assessed relative to vehicle control cultures at each harvest time point (0, 6, 24, or 48 h). […] Images were evaluated at the conclusion of the study to assess changes in cell integrity and account for the effects of chemical exposure on uncharacteristic changes in concentration-dependent gene expression profiles. The results from these determinations of apparent cytotoxicity were annotated (yes/no) alongside the corresponding qNPA data for reference.At the conclusion of each treatment period, hepatocyte cultures (96-well) were washed with 1 volume of HBSS, lysed by addition of 25 ul ArrayPlate lysis buffer (HTG, Tucson, AZ), and 70 ul/well of Denaturation Oil, denatured by incubation at 95C for 10 min, and frozen at approximately -70C until analysis by nuclease protection assay (qNPA) (Roberts et al., 2007). For qNPA analysis, cell lysates were thawed at 50C for approximately 30 min, qNPA probes were added, and samples were incubated at 95C for 10 min to begin the detection process by denaturing the target RNA, dissociating the duplexes and secondary structure hybridization. At the conclusion of the hybridization period, S1 nuclease reagent was added to each sample to digest all nonprotected nucleotides at 50C for 60-90 min. […]

Row | SMILES | outcome
1 | CCOC(=O)CC(SP(=S)(OC)OC)C(=O)OCC (stereo not given) | inactive
2 | C=CC1(C)OC(=O)N(c2cc(Cl)cc(Cl)c2)C1=O (stereo not given) | inactive
3 | COP(=S)(OC)Oc1nc(Cl)c(Cl)cc1Cl | inactive
4 | CC(C)C1(C)N=C(c2nc3ccccc3cc2C(=O)O)NC1=O (stereo not given) | inactive
5 | CS/C(C)=N/OC(=O)N(C)SN(C)C(=O)O/N=C(\C)SC | inactive
6 | Oc1ccccc1-c1ccccc1 | inactive
7 | COc1nc(C)nc(NC(=O)NS(=O)(=O)c2ccccc2CCC(F)(F)F)n1 | inactive
8 | CCON=C(CC)C1=C(O)CC(c2c(C)cc(C)cc2C)CC1=O (stereo not given) | inactive
9 | Cc1c(F)c(F)c(COC(=O)C2C(/C=C(\Cl)C(F)(F)F)C2(C)C)c(F)c1F (stereo not given) | inactive
10 | CCCCOC(=O)c1ccccc1C(=O)OCCCC | inactive
11 | O=C(O)c1nc(Cl)ccc1Cl | inactive
12 | COC(=O)C(C)Oc1ccc(Oc2ccc(Cl)cc2Cl)cc1 (stereo not given) | inactive
13 | Cc1cc(Cl)ccc1OCC(=O)O | inactive
14 | O=C(O)COc1nc(Cl)c(Cl)cc1Cl | inactive
15 | CCCCNC(=O)OCC#CI | inactive
